Where “and” joins values, the source holds several entries; their conditions need not be identical. Equal entries are not always repeated. Screen size: about 360,000 compounds; about 2,600 (0.72%) were called active. The sample holds actives, similar compounds and a random draw of the others, so the mix is not that of the screen. A number with no mark means an inactive call.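 How the source made its calls: active means inhibition above its plate's cutoff, the mean inhibition of sample wells plus 3 SD (cut at about 27% in these data); inactive means the rest.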
What follows are molecules tested against Muscarinic acetylcholine receptor M4 (Homo sapiens) (UniProt P08173) (assay: CHRM4 blockers of acetylcholine calcium response – CHO cells, Fluo-8 calcium fluorescence, primary screen (AID 624125;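 further: 0% = acetylcholine EC80 with DMSO and 100% = DMSO without agonist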)). Conditions: CHO-hM4 cells, ACh EC80, Fluo-8 calcium fluorescence; at 3 µM; active compounds read high.
Sequence of Muscarinic acetylcholine receptor M4 (Homo sapiens) (P08173 whole entry, looked up): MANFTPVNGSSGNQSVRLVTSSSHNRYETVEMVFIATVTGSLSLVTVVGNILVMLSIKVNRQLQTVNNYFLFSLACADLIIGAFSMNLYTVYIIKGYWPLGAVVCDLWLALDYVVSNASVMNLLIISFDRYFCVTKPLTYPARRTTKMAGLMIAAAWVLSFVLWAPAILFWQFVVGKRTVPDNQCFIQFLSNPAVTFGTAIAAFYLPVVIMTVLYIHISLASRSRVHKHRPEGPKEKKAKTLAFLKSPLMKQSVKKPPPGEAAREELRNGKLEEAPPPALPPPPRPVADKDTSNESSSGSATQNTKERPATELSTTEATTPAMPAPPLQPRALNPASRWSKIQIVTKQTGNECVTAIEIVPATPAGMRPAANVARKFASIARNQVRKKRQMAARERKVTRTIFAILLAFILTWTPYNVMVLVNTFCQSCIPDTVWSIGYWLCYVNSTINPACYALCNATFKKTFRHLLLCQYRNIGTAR
`O=C(c1ccccc1)C(O)(CN1CCCCC1)c1ccccc1` (configuration not stated) was tested, and the inhibition was 5.71%.
Molecule `CC(C)(C)NC(=O)COc1ccc(CNc2ccc3[nH]c(=O)[nH]c3c2)cc1` has an inhibition of -1.92%.
`O=C1c2ccccc2C(=O)N1CCC(O)C[N+](=O)[O-]` (configuration not stated) showed an inhibition of -2.27%.
In the case of `CC1(c2cccc(Br)c2)NC(=O)N(CC(=O)NCCC2=CCCCC2)C1=O` (configuration not stated), the inhibition is reported as -1.54%.
For `CC1=NN(c2cccc(Cl)c2)C(=O)C12CC(C)=C(C)CS2` (configuration not stated), the inhibition was -0.34%.
For `CN1CCN(C(=O)N2c3ccccc3CCc3ccccc32)CC1`, the inhibition was 51% (active).
`CN(CCN1CCOCC1)Cc1nc(-c2ccc3c(c2)OCO3)no1` gave an inhibition of 8.12%.
`Cc1cccc(CSc2nnc(C)c(=O)n2N)c1` showed an inhibition of -5.35%.
`Cc1ccc(C)c(S(=O)(=O)Nc2cccc(-n3cnnn3)c2)c1` gave an inhibition of 4.01%.
For `CCCC(=O)N1CCC1(C)C(=O)Nc1ccc(-n2cncn2)cc1` (configuration not stated), the inhibition was -7.42%.
For `CC(C)c1ccc(OCC(O)Cn2cnc3ccccc32)cc1` (configuration not stated), the inhibition was 32% (active).
With `O=C(CC(NC(=O)c1ccccc1)c1ccccc1)Nc1ccc(F)c(F)c1` (configuration not stated) the inhibition was -4.69%.
With `COc1ccc(NC(=O)N(C)C[C@@H]2OCc3cn(nn3)CCCC(=O)N([C@H](C)CO)C[C@H]2C)c(OC)c1` the inhibition was 8.28%.
With `CN(C)c1ccc(CSc2ccccc2)cc1` the inhibition was -16.2%.
In the case of `CCCC[C@@H]1CN=C(N)N1CCc1cc(C(F)(F)F)cc(C(F)(F)F)c1`, the inhibition is reported as 31.9% (active).
`CCC(CC)C(C(=O)NC1CCCC1)N1CCN(c2cc(C)nc3ccccc23)CC1` (configuration not stated) gave an inhibition of -16.6%.
`COc1cccc(C(=O)NNS(=O)(=O)c2ccc(F)cc2)c1` was tested, and the inhibition was 9.85%.
In the case of `CCCOc1ccc(F)cc1-c1cc(C(=O)NCc2ccc(F)cc2)[nH]n1`, the inhibition is reported as -9.17%.
`CCCCC(=O)NNC(=S)NC(=O)C(c1ccccc1)c1ccccc1` was tested, and the inhibition was 59.9% (active).
Work on `O=[N+]([O-])c1ccc(CN2CC(N3CC=CC3)CS2(=O)=O)cc1` (configuration not stated) yielded an inhibition of -1.16%.
Work on `CN(C)C1=NC[C@H](Cc2ccccc2)N1CCc1ccc(F)cc1` yielded an inhibition of -0.99%.
`O=C(O)C(=Cc1ccccc1[N+](=O)[O-])c1ccccc1` was tested, and the inhibition was -15.2%.
For `COc1ccc([C@H]2C[C@@H](n3cc(COC(=O)c4ccccc4)nn3)[C@H](O)CN2C(=O)c2cccs2)cc1`, the inhibition was -7.8%.
`CN(Cc1nc(-c2cnccn2)no1)Cc1n[nH]c2c1CCCCC2` was tested, and the inhibition was 37.3% (active).
`Cc1cccc(NS(=O)(=O)c2ccc(C)c(C(=O)NCc3cccnc3)c2)c1` showed an inhibition of -6.05%.
In the case of `OCCC1CN(Cc2ccc3nsnc3c2)CCN1C1CCCCC1` (configuration not stated), the inhibition is reported as 26.8% (active).
`Fc1ccccc1CNC(=S)Nc1ccc(Cl)cc1` was tested, and the inhibition was 4.18%.
Work on `Cc1sc2ncnc(N3CCC(C(=O)Nc4nc5ccc(Cl)cc5s4)CC3)c2c1C` yielded an inhibition of -9.33%.
Molecule `O=C(CN1C(=O)/C(=C\c2ccc(C(F)(F)F)cc2)Sc2ccccc21)NCc1ccco1` has an inhibition of 14.8%.
With `CN(CC#CCC(c1ccccc1)c1ccccc1)C(C)(C)C` the inhibition was 78.5% (active).
Work on `CC(C)c1ccc(-c2noc(C3CCCN(S(C)(=O)=O)C3)n2)cc1` (configuration not stated) yielded an inhibition of -17.6%.
`CCC(C(=O)Nc1ccc(C(C)C)cc1)c1ccccc1` (configuration not stated) was tested, and the inhibition was 23.7%.
`C[C@H]1CN([C@@H](C)CO)C(=O)Cc2cc(NC(=O)Cc3ccccc3)ccc2O[C@H]1CN(C)S(=O)(=O)c1cccs1` was tested, and the inhibition was 35.1% (active).
For `COc1ccccc1C(CNC(=O)c1ccc(C)c(S(=O)(=O)N2CCCCC2)c1)N(C)C` (configuration not stated), the inhibition was 51.6% (active).
Work on `CC(C)Nc1nnc(SC(C)C(=O)N(C)C2CCCCC2)s1` (configuration not stated) yielded an inhibition of 3.18%.
Work on `CCCNC(=O)C[C@@H]1CC[C@@H]2[C@H](COC[C@H](O)CN2C(=O)c2cc(Cl)cc(Cl)c2)O1` yielded an inhibition of 2.23%.
For `CCN(CCCCOC(=O)c1ccc(OC)c(OC)c1)C(C)Cc1ccc(OC)cc1` (configuration not stated), the inhibition was 61.6% (active).
In the case of `CCOc1ccc(NC(=O)C2CC(=O)N=C(N)S2)cc1` (configuration not stated), the inhibition is reported as -0.59%.
`O=C1C2(c3ccccc3)CN(CCCO)CC1(c1ccccc1)CN(CCCO)C2` gave an inhibition of 4.09%.
`COc1cc(OC)cc(-c2nnc(SCC(=O)Nc3ccc(C(=O)O)cc3)s2)c1` gave an inhibition of 3.22%.
For `C#C[C@]1(O)CC[C@H]2[C@@H]3CCC4=CC(=O)CC[C@@H]4[C@H]3CC[C@@]21CC`, the inhibition was -4.91% and 3.68%.
With `CCC1OC(c2ccc([N+](=O)[O-])cc2)=Nc2ccccc21` (configuration not stated) the inhibition was 31.2% (active).
`CCc1cc2c(NC3CCCC3)ncnc2s1` gave an inhibition of 11.2%.
In the case of `CCc1ccc(NC2Nc3cc(C)nn3S2)cc1` (configuration not stated), the inhibition is reported as 4.8%.
`C=CC1=C(C(=O)O)N2C(=O)[C@@H](NC(=O)/C(=N/OCC(=O)O)c3csc(N)n3)[C@H]2SC1` gave an inhibition of -12.2%.
`COc1ccccc1C(CNC(=O)c1cccc(NS(=O)(=O)c2ccc(Br)cc2)c1)N(C)C` (configuration not stated) gave an inhibition of 10.7%.
In the case of `CCCn1nc(C(=O)N2CCCc3ccccc32)c2ccccc2c1=O`, the inhibition is reported as 3.11%.
`O=C(CN1CCN(Cc2ccccc2)CC1)Nc1ccc(F)c(F)c1` showed an inhibition of 13%.
`COc1cccc(CC2(CO)CCN(Cc3cnc(-c4cccc(C)c4)nc3)CC2)c1` was tested, and the inhibition was 0.77%.
`COc1ccc(C(=O)N2CCCCC2c2cc(C(=O)Nc3ccccc3)no2)cc1` (configuration not stated) gave an inhibition of -6.76%.
With `CN(C)c1ccc(CNC23CN4CN(CN(C4)C2)C3)cc1` the inhibition was 3.33%.
For `COc1ccc(C)cc1NC(=O)C(OC(=O)c1cccc(S(=O)(=O)N(C)c2ccccc2)c1)c1ccccc1` (configuration not stated), the inhibition was 5.12%.
With `CCN(CC)Cc1nc2sc(C)c(C)c2c(=O)[nH]1` the inhibition was 34.7% (active).
Work on `Nc1scc[n+]1Cc1cccc2cccnc12` yielded an inhibition of -7.43%.
`NS(=O)(=O)c1ccc(CCNC(=O)c2ccc([N+](=O)[O-])cc2[N+](=O)[O-])cc1` showed an inhibition of 5.77%.
Molecule `C=C(C)CNC(=S)Nc1ccc(S(=O)(=O)Nc2cnc3ccccc3n2)cc1` has an inhibition of 2.87%.
Work on `COc1cc(C(=O)NCc2ccc(-n3cccc3)cc2)cc(OC)c1OC` yielded an inhibition of 9.05%.
`COc1cccc(/C=C/C(=O)OCC(=O)N2CCCc3ccccc32)c1` showed an inhibition of -7.08%.
Work on `OCCC1CN(Cc2cccc(O)c2)CCN1CCc1ccccc1` (configuration not stated) yielded an inhibition of -6.17%.
In the case of `CCCCSc1nc2c(c(=O)n1CC)SC(C)C2` (configuration not stated), the inhibition is reported as -22.6%.
`Cn1c(CCC(=O)Nc2ccccc2F)nnc1SCC(=O)Nc1ccccc1Cl` showed an inhibition of -10.1%.
Molecule `COc1ccccc1OCc1nnc(SCC(N)=O)n1-c1ccccc1` has an inhibition of -4.24%.
With `O=CNc1cc(-c2ccc(C(=O)N3CCOCC3)cc2)cn2c(-c3ccc(F)cc3)cnc12` the inhibition was 0.14%.
In the case of `CCOC(=O)C(CC)Sc1ncnc2c1nnn2-c1ccc(F)cc1` (configuration not stated), the inhibition is reported as -1.34%.
Work on `CN(CC(=O)Nc1ccc(S(=O)(=O)N2CCCC2)cc1)Cc1ccc(Cl)c(Cl)c1` yielded an inhibition of 4.23%.
For `O=C1C(Cl)=C(Oc2ccccc2)C(=O)c2ccccc21`, the inhibition was 43.5% (active).
Work on `COc1ccc(Cl)cc1C=CC=NNC(=O)c1ccncc1` yielded an inhibition of -14.8%.
For `COC(=O)c1sccc1NC(=O)CC1C(=O)NCCN1C(=O)Nc1ccc(F)cc1F` (configuration not stated), the inhibition was -7.71%.
Molecule `CC(C)=CCCC1(C)C=Cc2c(ccc3c2[nH]c2cc(O)c(C)cc23)O1` (configuration not stated) has an inhibition of -7.94%.
For `CC(c1ccccn1)N(C)C(=O)c1ccc2nc(Cc3cccc(Cl)c3)oc2c1` (configuration not stated), the inhibition was 0.98%.
Work on `Cc1cc(NS(=O)(=O)c2ccc(NC(=S)NC(=O)c3ccc(F)cc3Cl)cc2)no1` yielded an inhibition of 9.04%.
`Cn1c(-c2ccc(C(=O)c3ccccc3)s2)nc2ccccc21` gave an inhibition of 1.58%.
With `CCc1ccccc1NC(=O)NCCN1CCCCC1` the inhibition was 4.05%.
For `CCN(CC(=O)Nc1ccccc1OC)C(=O)CC1CC2CCC1C2` (configuration not stated), the inhibition was 0.94%.
`O=C(OC1CC2CC1[C@H]1CCCCN1C2=O)N1CCOCC1` (some centres not stated) was tested, and the inhibition was -3.15%.
`Cc1nn(CC(=O)NCC2CCCO2)c(=O)c2cc3ccccc3n12` (configuration not stated) showed an inhibition of -2.94%.
`CN(Cc1cccnc1)C(=O)c1cc(COc2ccc3ncccc3c2)on1` was tested, and the inhibition was 44.2% (active).
`Cc1nc2c(OCc3ccc(Cl)cc3Cl)cccn2c1N(C)CC1CC1` was tested, and the inhibition was 38% (active).
In the case of `Cc1ccc(CN2CCN(Cc3ccc(OCCO)cc3)CC2CCO)o1` (configuration not stated), the inhibition is reported as 2.78%.
`COc1ccccc1C(=O)NCCn1cc(SCC(=O)NCc2ccco2)c2ccccc21` showed an inhibition of 6.25%.
Work on `CCOC(=O)c1ccccc1NC(=O)COC(=O)CCC(=O)N1CCOCC1` yielded an inhibition of 2.73%.
For `COc1cc(OC)c2ccc(=O)oc2c1C(CCN1CCN(c2ccccc2)CC1)c1ccc2c(c1)OCO2` (configuration not stated), the inhibition was 4.01%.
